Data from the supplement of paper PMC8371130.
Counter-ions that a name gives are not always drawn.

Test system: HL-1
Assay: relative cell viability (CellTiter-Glo) vs DMSO control (% of DMSO control); higher = more viable cells
Summary of the method: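 Compounds at 40, 200, 1000 or 5000 nM in 0.01% DMSO were added to HL-1 mouse atrial cardiomyocytes plated at 1000 cells per well in 384-well plates. The next day, cells were exposed to 1% O2 for 48 h and then reoxygenated for 24 h, or left in normoxia for the same time. Viability was read with CellTiter-Glo luminescence and normalised to vehicle-treated controls.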

[1] = oxygen condition: hypoxia 48 h (1% O2) + reoxygenation 24 h, 40 nM
[2] = oxygen condition: hypoxia 48 h (1% O2) + reoxygenation 24 h, 200 nM
[3] = oxygen condition: hypoxia 48 h (1% O2) + reoxygenation 24 h, 1000 nM
[4] = oxygen condition: hypoxia 48 h (1% O2) + reoxygenation 24 h, 5000 nM
[5] = oxygen condition: normoxia 72 h, 40 nM
[6] = oxygen condition: normoxia 72 h, 200 nM
[7] = oxygen condition: normoxia 72 h, 1000 nM
[8] = oxygen condition: normoxia 72 h, 5000 nM

Row | SMILES | relative cell viability [1] | relative cell viability [2] | relative cell viability [3] | relative cell viability [4] | relative cell viability [5] | relative cell viability [6] | relative cell viability [7] | relative cell viability [8]
1 | CCCCCOC(=O)Nc1nc(=O)n([C@@H]2O[C@H](C)[C@@H](O)[C@H]2O)cc1F [Capecitabine] | 104 | 94.1 | 106 | 119 | 105 | 113 | 119 | 129
2 | O=C1N=C(O)NC1(c1ccccc1)c1ccccc1 [Phenytoin sodium] | 96.1 | 96.2 | 95.6 | 111 | 94.5 | 101 | 101 | 107
3 | CNS(=O)(=O)Cc1ccc2[nH]cc(CCN(C)C)c2c1 [Sumatriptan succinate] | 107 | 109 | 100 | 110 | 102 | 100 | 108 | 104
4 | NCCCCCC(=O)O [Aminocaproic acid] | 102 | 102 | 106 | 107 | 106 | 103 | 110 | 112
5 | CN1CC(=O)N2[C@H](c3ccc4c(c3)OCO4)c3[nH]c4ccccc4c3C[C@@H]2C1=O [Tadalafil] | 106 | 105 | 116 | 112 | 106 | 112 | 110 | 121
6 | Clc1ccc(C(Cn2ccnc2)OCc2ccc(Sc3ccccc3)cc2)c(Cl)c1 (stereo unspecified) [Fenticonazole nitrate] | 102 | 102 | 105 | 107 | 102 | 98 | 101 | 104
7 | N#CC[C@H](C1CCCC1)n1cc(-c2ncnc3[nH]ccc23)cn1 [Ruxolitinib] | 95.7 | 98.9 | 104 | 111 | 99.8 | 96.6 | 102 | 104
8 | Clc1ccc(C(c2ccccc2Cl)C(Cl)Cl)cc1 (stereo unspecified) [Mitotane] | 108 | 105 | 107 | 102 | 104 | 110 | 106 | 121
9 | C[C@@H]1C[C@H]2[C@@H]3C[C@H](F)C4=CC(=O)C=C[C@]4(C)[C@@]3(F)[C@@H](O)C[C@]2(C)[C@@]1(O)C(=O)CO [Flumethasone] | 105 | 97.4 | 103 | 106 | 96.3 | 95.8 | 94.4 | 108
10 | Cc1cccc(C)c1NC(=O)C1CCCCN1C (stereo unspecified) [Mepivacaine HCl] | 102 | 99.8 | 121 | 105 | 102 | 110 | 111 | 111
11 | CN(C)c1nc(N(C)C)nc(N(C)C)n1 [Altretamine] | 102 | 109 | 115 | 109 | 115 | 103 | 108 | 122
12 | CN[C@@H]1[C@H](O)[C@H](NC)[C@H]2O[C@@]3(O)C(=O)C[C@@H](C)O[C@H]3O[C@@H]2[C@H]1O [Spectinomycin  hydrochloride] | 105 | 102 | 102 | 109 | 107 | 86.5 | 101 | 101
13 | COc1ccc2[nH]c([S@@+]([O-])Cc3ncc(C)c(OC)c3C)nc2c1 [Esomeprazole sodium] | 94 | 93.2 | 106 | 106 | 94.1 | 96 | 100 | 114
14 | CN(C(=O)CN(CCO)CC(=O)N(C)C(C)(C)Cc1ccccc1)C(C)(C)Cc1ccccc1 [Oxethazaine] | 102 | 103 | 106 | 115 | 99.2 | 103 | 97.9 | 128
15 | COc1cc2nc(N3CCN(C(=O)C4COc5ccccc5O4)CC3)nc(N)c2cc1OC (stereo unspecified) [Doxazosin mesylate] | 104 | 107 | 108 | 106 | 105 | 102 | 103 | 114
16 | Nc1ccc(/N=N/c2ccccc2)c(N)n1 [Phenazopyridine HCl] | 103 | 98.3 | 101 | 112 | 104 | 103 | 114 | 108
17 | COc1ccccc1OCC(O)CN1CCN(CC(=O)Nc2c(C)cccc2C)CC1 (stereo unspecified) [Ranolazine dihydrochloride] | 88.7 | 89.7 | 86.8 | 108 | 98.5 | 97.1 | 98.8 | 110
18 | N=C(N)N/N=C/c1c(Cl)cccc1Cl [Guanabenz acetate] | 96.3 | 113 | 105 | 99.1 | 101 | 99.6 | 98.7 | 98.9
19 | CC(C)C(=O)Nc1ccc([N+](=O)[O-])c(C(F)(F)F)c1 [Flutamide] | 108 | 102 | 101 | 38.7 | 98.3 | 101 | 105 | 37

Row | SMILES | relative cell viability [1] | relative cell viability [2] | relative cell viability [3] | relative cell viability [4] | relative cell viability [5] | relative cell viability [6] | relative cell viability [7] | relative cell viability [8]
20 | CCOC(=O)C1=C(COCCN)NC(C)=C(C(=O)OC)C1c1ccccc1Cl (stereo unspecified) [Amlodipine besylate] | 88 | 102 | 102 | 105 | 103 | 105 | 106 | 102
21 | Cc1ccc(Nc2nccc(N(C)c3ccc4c(C)n(C)nc4c3)n2)cc1S(N)(=O)=O [Pazopanib] | 104 | 108 | 102 | 116 | 92.7 | 102 | 110 | 110
22 | CCN1CCN(c2cc(-c3ccc(F)cc3)c3c(n2)CCCCCC3)CC1 [Blonanserin] | 101 | 99.5 | 91.2 | 49.4 | 103 | 93.3 | 93.5 | 51.2
23 | CCC(CC)[C@H](NC(C)=O)[C@@H]1[C@H](O)[C@@H](C(=O)O)C[C@H]1NC(=N)N [Peramivir Trihydrate] | 101 | 99.2 | 107 | 111 | 112 | 109 | 103 | 116
24 | Cc1cc(C2CCCCC2)n(O)c(=O)c1 [Ciclopirox] | 95.4 | 92.3 | 80.4 | 5.32 | 87.8 | 69.4 | 20 | 2.16
25 | O=P(O)(O)C(O)(Cc1cccnc1)P(=O)(O)O [Risedronic acid] | 94 | 101 | 96.4 | 71.4 | 99 | 108 | 105 | 107
26 | Cc1nc2n(c(=O)c1CCN1CCC(c3noc4cc(F)ccc34)CC1)CCCC2 [Risperidone] | 104 | 109 | 106 | 113 | 104 | 109 | 104 | 114
27 | CNC(=C[N+](=O)[O-])NCCSCc1ccc(CN(C)C)o1 [Ranitidine] | 82.2 | 102 | 97.9 | 106 | 90.9 | 105 | 106 | 112
28 | N[C@@H](CSCCCO)C(=O)O [Fudosteine] | 105 | 105 | 109 | 111 | 106 | 109 | 104 | 115
29 | COc1cc(Nc2c(C#N)cnc3cc(OCCCN4CCN(C)CC4)c(OC)cc23)c(Cl)cc1Cl [Bosutinib] | 103 | 104 | 107 | 121 | 110 | 125 | 107 | 116
30 | CCCCCCCCCCC[C@@H](C[C@@H]1OC(=O)[C@H]1CCCCCC)OC(=O)[C@H](CC(C)C)NC=O [Orlistat] | 104 | 115 | 94.9 | 107 | 108 | 112 | 102 | 103
31 | CN(C)CCc1c[nH]c2ccc(CS(=O)(=O)N3CCCC3)cc12 [Almotriptan malate] | 98 | 99 | 97.6 | 91.9 | 98.2 | 103 | 102 | 52.1
32 | Nc1nc(F)nc2c1ncn2[C@@H]1O[C@H](COP(=O)(O)O)[C@@H](O)[C@@H]1O [Fludarabine Phosphate] | 115 | 108 | 119 | 113 | 108 | 115 | 119 | 111
33 | COC(=O)[C@H](Cc1ccccc1)NC(=O)[C@@H](N)CC(=O)O [Aspartame] | 100 | 98 | 103 | 106 | 96.5 | 102 | 100 | 98.1
34 | CCOC(=O)[C@H](CCc1ccccc1)N[C@H]1CCc2ccccc2N(CC(=O)O)C1=O [Benazepril hydrochloride] | 102 | 102 | 103 | 109 | 101 | 109 | 108 | 109
35 | COCCOC(=O)C1=C(C)NC(C)=C(C(=O)OC(C)C)C1c1cccc([N+](=O)[O-])c1 (stereo unspecified) [Nimodipine] | 109 | 108 | 109 | 107 | 108 | 109 | 103 | 104
36 | NC(=O)c1cn(Cc2c(F)cccc2F)nn1 [Rufinamide] | 103 | 106 | 109 | 112 | 106 | 106 | 111 | 112
37 | C#C[C@]1(O)CC[C@H]2[C@@H]3CCC4=CC(=O)CC[C@@H]4[C@H]3CC[C@@]21C [norethindrone] | 97.6 | 100 | 97 | 105 | 102 | 108 | 100 | 113
